± gives the standard deviation of the averaged measurements.

The first experiment relates to Escherichia coli Nissle 1917. Kind of experiment: area under OmniLog respiration curve over 48 h (OmniLog units x h); higher = more growth / nutrient utilisation; extreme values may be limits of the assay. The settings on record: nutrient role: C-Source, carbohydrate; incubation: 48 h, 37 °C.
Turning to `O=C(CO)[C@@H](O[C@H]1O[C@H](CO)[C@@H](O)[C@H](O)[C@H]1O)[C@H](O)[C@H](O)CO` [Turanose], the “area under OmniLog respiration curve” value worked out at 532 ± 350.
For the compound `OC[C@@H](O)[C@@H](O)[C@H](O)[C@@H](O)CO` [D-Sorbitol], the “area under OmniLog respiration curve” value stood at 8340 ± 910.
Turning to `OCC(O)C(O)C(O)CO` (stereo unspecified) [Adonitol], the “area under OmniLog respiration curve” value is 2610 ± 350.
On the same count and under the same terms, under `OC[C@H]1OC(O)[C@H](O)[C@@H](O)[C@@H]1O` (stereo partly drawn) [a-D-Glucose] stands 7320 ± 620; under `OC[C@@H](O)[C@@H](O)[C@H](O)[C@H](O)CO` [D-Mannitol], 7850 ± 650.
On to `OC[C@H]1O[C@@H](Oc2ccc(O)cc2)[C@H](O)[C@@H](O)[C@@H]1O` [Arbutin], for which the “area under OmniLog respiration curve” value came out at 4.72.
The same measure, in the same setting: for `OCC1(O)OC[C@@H](O)[C@H](O)[C@@H]1O` (stereo partly drawn) [D-Tagatose] the value was 6560 ± 520.
With `OC[C@H](O)C(O)[C@@H](O)CO` [L-Arabitol], the “area under OmniLog respiration curve” value was 4.72.
The same measure, in the same setting: for `C[C@@H](O)[C@H](O)[C@H](O)[C@@H](O)C=O` [D-Fucose] the value was 21 ± 25.

The experiment is the same for the next values; noted with them: nutrient role: C-Source, carboxylic acid; incubation: 48 h, 37 °C.
Take `C/C=C/C=C/C(=O)O` [Sorbic acid]: the “area under OmniLog respiration curve” value turned out to be 7.09 ± 4.1.
Same read-out and setting: under `O=C(O)c1ccccc1O` [2-Hydroxybenzoic acid] stands 4.72.
`O=C(O)C(O)C(O)C(=O)O` (stereo unspecified) [m-Tartaric acid]: the “area under OmniLog respiration curve” value was determined as 4.72.
The same measure, in the same setting: under `O=C(O)CC(CC(=O)O)C(=O)O` [Tricarballylic acid] stands 5.51 ± 1.4; under `CCCCCCCCCC(=O)O` [Capric acid], 14.2 ± 6.8.
The same measure, in the same setting: under `O=C(O)CCC(=O)C(=O)O` [a-Ketoglutaric acid] stands 5770 ± 360; under `C=C(CC(=O)O)C(=O)O` [Itaconic acid], 4.72.
Same read-out and setting: under `O=C(O)C[C@H](O)C(=O)O` [L-Malic acid] stands 8910 ± 230; under `O=C(O)C[C@@H](O)C(=O)O` [D-Malic acid], 3920 ± 860.
In the case of `CCCC(=O)C(=O)O` [a-Keto-Valeric acid], the “area under OmniLog respiration curve” value turned out to be 4.72.
For `O=C(O)[C@H](O)[C@@H](O)C(=O)O` [L-Tartaric acid], the “area under OmniLog respiration curve” value was 34 ± 28.
In the case of `O=C(O)[C@H]1OC(O)[C@H](O)[C@@H](O)[C@@H]1O` (stereo partly drawn) [D-Glucuronic acid], the “area under OmniLog respiration curve” value worked out at 10000 ± 950.

Staying with this experiment, now noted: nutrient role: sole nitrogen source (pyruvate carbon); incubation: 48 h, 37 °C.
On to `N[C@H]1C(O)O[C@H](CO)[C@H](O)[C@@H]1O` (stereo partly drawn) [D-Galactosamine], for which the “area under OmniLog respiration curve” value came out at 11.2 ± 11.
Regarding `O=C(O)CC[C@@H](C(=O)O)N1C(=O)c2ccccc2C1=O` [N-Phthaloyl-L-Glutamic acid], the “area under OmniLog respiration curve” value worked out at 4540 ± 1100.
The same measure, in the same setting: for `Nc1nc2[nH]cnc2c(=O)[nH]1` [Guanine] the value was 27.5 ± 39; for `NCC(=O)N[C@@H](CC(N)=O)C(=O)O`, 8340 ± 1500; for `N[C@@H]1C(O)O[C@H](CO)[C@@H](O)[C@@H]1O` (stereo partly drawn) [D-Mannosamine], 1020 ± 700.

The values are drawn from the supplement of paper PMC9801561.
